# Inconclusive results are not listed. A call without a number means that no potency is given here. Active and inactive are the calls of the source. The call rests on the fitted dose curve; in most records, active means well fitted curve in the direction sought with a large enough effect; inconclusive means small, poorly fitted or top-dose-only effect, or another doubt; inactive means no such curve, though single readings can be large; an effect the other way counts as inactive or inconclusive.
# Legend:
# [1] = qHTS of pediatric cancer cell lines to identify multiple opportunities for drug repurposing: Confirmatory screen for Rh18 cells (AID 1347125); settings: Rh18 rhabdomyosarcoma cells, viability; series mostly up to 45.9 µM; further: nearly all actives have a fitted effect of over 55% in size; further: potency means the concentration at half of the fitted maximal effect
# How it was run: (§1)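 Cells (500-1,000/well) rested 5 h, then received compounds for 48 h; metabolically active cells were measured by CellTiter-Glo luminescence. Final concentrations spanned up to 46 µM (MIPE, 11-point) or 0.59 nM-46 µM (NPC, 8-point) in primary screens, 11-point in follow-ups.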
# [2] = qHTS of pediatric cancer cell lines to identify multiple opportunities for drug repurposing: Confirmatory screen for Rh30 cells (AID 1347126); settings: Rh30 rhabdomyosarcoma cell viability; series mostly up to 45.9 µM; further: nearly all actives have a fitted effect of over 55% in size; further: potency means the concentration at half of the fitted maximal effect
# How it was run: as §1
# [3] = qHTS of pediatric cancer cell lines to identify multiple opportunities for drug repurposing: Confirmatory screen for OHS-50 cells (AID 1347128); settings: OHS-50 osteosarcoma cells viability; series mostly up to 45.9 µM;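 further: compound exposure lasted 48 h at 37 degrees C; nearly all actives have a fitted effect of over 55% in size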; further: potency means the concentration at half of the fitted maximal effect
# How it was run: as §1
# [4] = qHTS of pediatric cancer cell lines to identify multiple opportunities for drug repurposing: Confirmatory screen for SK-N-SH cells (AID 1347129); settings: SK-N-SH neuroblastoma cell viability; series mostly up to 46.1 µM;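 further: cells exposed to compound for 48 h before viability read; nearly all actives have a fitted effect of over 60% in size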; further: potency means the concentration at half of the fitted maximal effect
# Source text: Drug repurposing or repositioning has been offered as a strategy for drug development in oncology programs. This approach has special potential for childhood cancers and other rare or orphan diseases, where the expected return on new drug development has been a disincentive to pharmaceuticals.
# In this project we exploit the poly-pharmacology of drugs to discover new indications via phenotypic screening of a panel of 19 well-characterized cell lines derived from solid tumors seen in children and adolescents. The goal is to identify approved drugs with previously unrecognized anticancer properties that has the potential to reveal new mechanisms and biological processes involved in carcinogenesis or drug resistance. We employed a titration-based paradigm (quantitative high-throughput screening or qHTS), where all compounds were tested at multiple concentrations for their effect on cell viability. Concentration-response curves (CRCs) were derived directly from the primary screen, and both potency and efficacy values were used to identify compounds with robust bioactivity profiles. We screened the NIH Chemical Genomics Center (NCGC) Pharmaceutical Collection (NPC) and Mechanism Interrogation Plate (MIPE) small molecule collections of approved and investigational compounds against these cell lines; and measured metabolically active cells after 48 hours of compound treatment as a proxy for cell viability.
# Assay Submitter: Nathalia J. Martinez, National Center for Advancing Translational Sciences, National Institutes of Health, Rockville, MD, USA; email: natalia.martinez@nih.gov
# [1] Shen, M et al. Quantitative high-throughput phenotypic screening of pediatric cancer cell lines identifies multiple opportunities for drug repurposing. Oncotarget 2017 Dec 19;9(4):4758-4772. PMID 29435139.
# The cells were obtained from University of North Carolina (UNC), Pediatric Preclinical Testing Program (PPT), and Coriell Institute (CI).
# qHTS cell viability assay:
# Cells were assayed in growth media at a density of 500-1,000 cells/well. Five microliters of cells were dispensed into 1,536-well, white, solid-bottom, TC-treated plates (Greiner Bio One) using a multidrop dispenser and incubated at 37 degrees C, 5% CO2, under a humidified atmosphere for 5 hours. Twenty-three nanoliters of compounds and controls (neutral control DMSO or positive control bortezomib at final concentration of 2.3 µM) were subsequently transferred by Kalypsys pintool. For primary screens, the MIPE collection was tested at 11-point dilutions (final concentrations range from 0.78 nM to 46 µM) and the NPC collection at 8-point dilutions (final concentrations range from 0.59 nM to 46 µM). Compounds tested in follow-up screens were assayed at 11-point dilutions. Cells were incubated for 48 hours, followed by addition of 3 µL of CellTiter-Glo (Promega). After a 15 min incubation at room temperature, samples were analyzed for luminescence intensity using a ViewLux High-throughput CCD imager equipped with clear filters.
# [5] = biological target: N-terminal Xaa-Pro-Lys N-methyltransferase 1 (Homo sapiens) (UniProt Q9BV86); test: qHTS Assay for Inhibitors of N-terminal methyltransferase 1 (NTMT1): LOPAC validation of the NTMT1 SAHH-coupled ThioGlo3 Assay (AID 1347143); settings: recombinant NTMT1, SAHH-coupled ThioGlo3 fluorescence; series mostly up to 114 µM;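 further: SAH from peptide methylation measured as thiol fluorescence via SAHH coupling and ThioGlo3; nearly all actives have a fitted effect of over 70% in size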
# How it was run: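 NTMT1 125nM + cpds (various conc.), 1 min RT; add SAM 100uM/SAHH 10uM/ThioGlo3 15uM (addition mix). SAHH-coupled thiol detection, Ex340/Em450, t0 and 30 min RT; signal normalized to background. LOPAC 1280-cpd pilot.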
# [6] = qHTS of pediatric cancer cell lines to identify multiple opportunities for drug repurposing: Confirmatory screen for Saos-2 cells (AID 1347127); settings: Saos-2 osteosarcoma cell viability; series mostly up to 45.9 µM; further: nearly all actives have a fitted effect of over 60% in size; further: potency means the concentration at half of the fitted maximal effect
# How it was run: as §1
# [7] = biological target: Furin (Homo sapiens) (UniProt P09958); test: Furin counterscreen qHTS for Zika virus inhibitors (AID 1347149); settings: furin enzymatic counterscreen, fluorogenic substrate; series mostly up to 114 µM; further: nearly all actives have a fitted effect of over 70% in size; further: potency means the concentration at half of the fitted maximal effect
# How it was run: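 Counterscreen measures cleavage of 2 microM BOC-RVRR-AMC, below its ~15 microM Km, by 5 nM full-length human furin at pH 7.0 after a 15-min compound preincubation. Inhibition derives from the 15-min fluorescence increase at 37C.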
# [8] = tested on: Zika virus NS2B-NS3 protease (linked construct); test: Confirmatory screen NINDS AMC qHTS for Zika virus inhibitors (AID 1347152); settings: Purified linked NS2B-NS3, AMC substrate fluorescence; further: potency means the concentration at half of the fitted maximal effect; nearly all actives have a fitted effect of over 70% in size
# Source text: Assay Submitters (PI): Avindra Nath, Ph.D., National Institute of Neurological Disorders and Stroke (NINDS), Bethesda, MD Radhakrishnan Padmanabhan, Ph.D., Georgetown University (GU), Washington D.C. Zika Virus causes congenital defects, including microcephaly and is associated with Guillain-Barre syndrome, eningoencephalitis and myelitis in infected adult. […] Using a target-based approach, we hope to establish a screening paradigm to uncover novel, cell-active NS2B-NS3 protease (Zika Virus) specific inhibitors from NCATS' collection of small molecules using qHTS. […] Four assay panel was created to identify potential Zika Virus inhibitors. Namely, (1) GU unlinked NS2B-NS3 AMC tagged protease qHTS, (2) GU unlinked NS2B-NS3 Rhodamine tagged protease qHTS, (3) NINDS linked NS2B-NS3 AMC tagged protease qHTS, (4) NINDS linked NS2B-NS3 Rhodamine tagged protease qHTS. Active compounds were re-acquired and re-screened to confirm inhibition. Inhibitors were further screened against various confirmatory and counterscreens in dose response format. Early Translation Branch (ETB) National Center for Advancing Translational Sciences (NCATS), Rockville, MD National Institute of Health (NIH), Bethesda, Maryland
# Materials: For the linked assay, Nath lab (NINDS) provided the purified linked NS2B-NS3 protease which is consists of hydrophilic domain of NS2B linked to the NS3 protease domain by a flexible (-[…]-) linker. Control compound aprotinin is obtained from Thermo Scientific (#78432; Waltham, Massachusetts). […] Plates were then read immediately on a ViewLux High-throughput CCD imager (PerkinElmer, Waltham, MA) equipped with standard UV fluorescence optics (340(30) nm excitation, 450(20) nm emission) then incubated (room temperature, protected from light) for 15 minutes (~20% conversion). The change in fluorescence intensity over the 15-minute reaction period was normalized against no-inhibitor and no-enzyme controls and the resulting percent inhibition data were fitted to a 4-parameter Hill equation. […]
# [9] = tested on: Zika virus NS2B-NS3 protease (unlinked complex); test: Confirmatory screen GU AMC qHTS for Zika virus inhibitors (AID 1347153); settings: Recombinant NS2B-NS3 protease, AMC substrate fluorescence;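 further: enzyme at 25 nM with substrate at 10 µM below its Km of 18.3 µM; potency means the concentration at half of the fitted maximal effect; nearly all actives have a fitted effect of over 70% in size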
# How it was run: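 Compounds were preincubated 15 min at room temperature with 25 nM noncovalent NS2B-NS3 protease at pH 8.0; AMC substrate added at 10 microM and 15-min fluorescence gain (340/450 nm) converted to percent inhibition, fitted 4-parameter.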
# [10] = tested on: Zika virus NS2B-NS3 protease (unlinked); test: Optimization of GU AMC qHTS for Zika virus inhibitors: Unlinked NS2B-NS3 protease assay (AID 1347151); settings: recombinant ZIKV NS2B-NS3 protease, fluorogenic AMC substrate; series mostly up to 52.5 µM; further: nearly all actives have a fitted effect of over 80% in size
# How it was run: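 Percent inhibition is derived from the 15-min change in AMC fluorescence, normalized against no-inhibitor and no-enzyme controls, then fitted to a 4-parameter Hill curve. Aprotinin was the intraplate control.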
# Chain of N-terminal Xaa-Pro-Lys N-methyltransferase 1 (Homo sapiens) (Q9BV86 whole entry, looked up): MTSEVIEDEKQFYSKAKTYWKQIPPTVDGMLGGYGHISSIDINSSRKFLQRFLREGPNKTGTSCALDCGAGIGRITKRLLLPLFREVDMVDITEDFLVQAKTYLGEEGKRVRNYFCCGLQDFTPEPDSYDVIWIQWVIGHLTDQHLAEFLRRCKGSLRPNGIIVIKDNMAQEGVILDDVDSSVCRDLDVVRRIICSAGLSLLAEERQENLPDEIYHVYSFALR
# Chain of Furin (Homo sapiens) (P09958 whole entry, looked up): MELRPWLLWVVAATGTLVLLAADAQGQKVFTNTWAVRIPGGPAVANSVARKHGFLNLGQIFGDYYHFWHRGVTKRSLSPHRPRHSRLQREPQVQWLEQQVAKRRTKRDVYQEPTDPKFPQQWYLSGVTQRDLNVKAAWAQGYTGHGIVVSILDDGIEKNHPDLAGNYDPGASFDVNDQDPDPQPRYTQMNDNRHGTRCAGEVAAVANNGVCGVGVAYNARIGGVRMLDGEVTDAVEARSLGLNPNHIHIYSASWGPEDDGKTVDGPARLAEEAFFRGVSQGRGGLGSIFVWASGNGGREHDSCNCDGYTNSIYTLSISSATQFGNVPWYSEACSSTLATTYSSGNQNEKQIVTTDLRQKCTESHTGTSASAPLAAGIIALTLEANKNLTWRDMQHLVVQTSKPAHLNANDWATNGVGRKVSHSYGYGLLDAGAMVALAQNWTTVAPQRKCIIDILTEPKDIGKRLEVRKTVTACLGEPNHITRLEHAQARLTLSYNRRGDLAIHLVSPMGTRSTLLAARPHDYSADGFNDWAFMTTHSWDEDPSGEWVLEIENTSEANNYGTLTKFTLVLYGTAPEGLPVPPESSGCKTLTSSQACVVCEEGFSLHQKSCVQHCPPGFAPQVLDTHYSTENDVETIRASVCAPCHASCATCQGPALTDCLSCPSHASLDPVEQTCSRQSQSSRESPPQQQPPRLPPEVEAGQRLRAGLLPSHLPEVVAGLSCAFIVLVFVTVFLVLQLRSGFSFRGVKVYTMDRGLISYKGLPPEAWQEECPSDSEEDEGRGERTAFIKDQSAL
smiles,measurement,setting,value
O=C(O)CCCc1ccc(N(CCCl)CCCl)cc1,Potency,[1],inactive
same,Potency,[2],inactive
same,Potency,[3],inactive
same,Potency,[4],inactive
O=C(CCCN1CCC2(CC1)C(=O)NCN2c1ccccc1)c1ccc(F)cc1,outcome,[5],inactive
CCCN(CCC)C(=O)Cc1c(-c2ccc(Cl)cc2)nc2ccc(Cl)cn12,Potency,[1],inactive
same,Potency,[2],7.37 µM (active)
same,Potency,[6],inactive
same,Potency,[3],inactive
same,Potency,[4],inactive
O=C(Nc1ccc(Br)cc1)c1cc(Br)cc(Br)c1O,Potency,[7],27.1 µM (active)
same,Potency,[8],19.2 µM (active)
same,Potency,[9],21.5 µM (active)
O=C1OC(c2ccc(O)c(S(=O)(=O)O)c2)(c2ccc(O)c(S(=O)(=O)O)c2)c2c(Br)c(Br)c(Br)c(Br)c21,Potency,[7],inactive
CN1C(=O)CCS(=O)(=O)C1c1ccc(Cl)cc1 (stereo not drawn),outcome,[5],inactive
same,outcome,[10],inactive
CC(C)c1cccc(C(C)C)c1O,outcome,[5],inactive
same,outcome,[10],inactive
CC(C)N(CCC(C(N)=O)(c1ccccc1)c1ccccn1)C(C)C (stereo not drawn),outcome,[5],inactive
same,outcome,[10],inactive
COc1ccc2c(c1OC)C(=O)O[C@H]2[C@@H]1c2cc3c(cc2CCN1C)OCO3,outcome,[5],inactive
O=c1oc2ccccc2c(O)c1Cc1c(O)c2ccccc2oc1=O,Potency,[7],inactive
O=c1c(C2CC(c3ccc(-c4ccc(Br)cc4)cc3)Cc3ccccc32)c(O)sc2ccccc12 (stereo not drawn),Potency,[8],19.2 µM (active)
same,Potency,[9],12.1 µM (active)
Cc1ncsc1CCCl,outcome,[10],inactive
CC(NC(C)(C)C)C(=O)c1cccc(Cl)c1 (stereo not drawn),Potency,[1],inactive
same,Potency,[6],18.5 µM (active)
same,Potency,[4],inactive
same,outcome,[5],inactive
same,outcome,[10],inactive
C[C@]12CC[C@@H]3c4ccc(OC(=O)N(CCCl)CCCl)cc4CC[C@H]3[C@@H]1CC[C@@H]2O,Potency,[8],21.5 µM (active)
COc1cccc2c1C(=O)c1c(O)c3c(c(O)c1C2=O)C[C@@](O)(C(=O)CO)CC3OC1CC(N2CCOC(OC)C2)C(O)C(C)O1 (stereo partly drawn),Potency,[1],0.0522 µM (active)
same,Potency,[2],0.0465 µM (active)
same,Potency,[3],0.0233 µM (active)
same,Potency,[4],0.0235 µM (active)
C[C@](O)(CS(=O)(=O)c1ccc(F)cc1)C(=O)Nc1ccc(C#N)c(C(F)(F)F)c1,Potency,[1],inactive
same,Potency,[2],inactive
same,Potency,[6],inactive
same,Potency,[3],inactive
same,Potency,[4],inactive
O=c1[nH]oc2c1CCNC2,outcome,[5],inactive
same,outcome,[10],inactive
C[C@]12CCC(=O)C=C1CC[C@@H]1[C@@H]2CC[C@@]2(C)[C@H]1CC[C@]2(C)O,Potency,[1],inactive
same,Potency,[2],inactive
same,Potency,[6],inactive
same,Potency,[3],inactive
same,Potency,[4],inactive
O=C(N/N=C/c1ccc([N+](=O)[O-])o1)c1cc([N+](=O)[O-])cc([N+](=O)[O-])c1O,Potency,[1],inactive
same,Potency,[2],inactive
same,Potency,[6],inactive
same,Potency,[3],inactive
same,Potency,[4],inactive
C=C(C)[C@H]1CN[C@H](C(=O)O)[C@H]1CC(=O)O,outcome,[5],inactive
same,outcome,[10],inactive
CCC1(c2ccc(N)cc2)CCC(=O)NC1=O (stereo not drawn),outcome,[5],inactive
same,outcome,[10],inactive
NCCc1ccc(O)cc1,outcome,[5],inactive
same,outcome,[10],inactive
O=P1(N(CCCl)CCCl)NCCCO1 (stereo not drawn),Potency,[1],inactive
same,Potency,[2],inactive
same,Potency,[6],inactive
same,Potency,[3],inactive
same,Potency,[4],inactive
same,outcome,[10],inactive
CCOP(=S)(OCC)Oc1ccc2c(C)c(Cl)c(=O)oc2c1,Potency,[1],inactive
same,Potency,[2],inactive
same,Potency,[6],inactive
same,Potency,[3],inactive
same,Potency,[4],inactive
CC(C)(C)NCC(O)c1ccccc1Cl (stereo not drawn),outcome,[5],inactive
same,outcome,[10],inactive
CCCCCN(C)CCC(O)(P(=O)(O)O)P(=O)(O)O,outcome,[5],inactive
same,outcome,[10],inactive

# From PubChem BioAssay (NCATS)
